# Compound activity deposited in PubChem BioAssay by Broad Institute.
# This excerpt belongs to a sample that is enriched for hits.
# C diff HTS – inhibitors of Clostridium difficile growth; 86,000 tested, 0.25% active; AID 1259249; Clostridium difficile clinical isolate growth, OD600, 24 h; active compounds read low; growth activity, negative = inhibition, % at 16 µg/mL (by protocol);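 active means mean growth activity at or below -80% and every replicate also at or below -80%; inconclusive means mean at or below -80% but some replicate above -80%; inactive means mean growth activity above -80%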;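 further: 0% = DMSO wells and -100% = levofloxacin 16 µg/mL wells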
# T cruzi growth-1 – blocks T. cruzi growth in NIH3T3 culture; 77,000 tested, 5.9% active; inhibition, % at 8.34 µM; T. cruzi beta-gal in NIH3T3, GalScreen luminescence, 90 h;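 active means mean inhibition above about 93%, with at least 55% of replicates each passing it, limit read from the data, passing the limit was not always enough; inconclusive means only one of those two conditions holds; inactive means neither condition holds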
# T cruzi growth-2 – inhibitors of T. cruzi proliferation; AID 651739; 5,600 tested, 72% active; T. cruzi beta-gal in NIH3T3, GalScreen luminescence, 90 h; shares compounds with T cruzi growth-1; inhibition, % at 8.35 µM;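 active means mean replicate inhibition above about 95% and at least 55% of replicates individually reaching it, limit read from the data; inconclusive means only one of the two criteria is met; inactive means neither criterion is met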
# T cruzi growth-3 – blocks T. cruzi growth in NIH3T3 host cells | T. cruzi beta-gal in NIH3T3, GalScreen luminescence, 90 h | inhibition, % at 2.09 µM | 5,600 tested, 21% active | shares compounds with T cruzi growth-1;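 active means mean inhibition above about 95%, with at least 55% of replicates also reaching it, limit read from the data; inconclusive means meets just one of the two conditions; inactive means meets neither condition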;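 further: plate controls were neutral control median for no effect and positive control median for full effect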
# NIH3T3 tox – cytotoxicity in mouse NIH/3T3 fibroblasts; shares compounds with T cruzi growth-1; NIH/3T3 viability, CellTiter-Glo ATP luminescence, 90 h; cytotoxicity (signal decrease), % at 8.35 µM; 5,600 tested, 14% active;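 active means mean signal decrease across replicates above about 35% based on untreated-well scatter, with enough replicates individually passing, limit read from the data; inconclusive means no rule stated though some were filed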;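 further: 0% = median of neutral control wells and 100% = median of positive control wells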
# NIH3T3 tox 2 – kills mouse NIH/3T3 fibroblasts; shares compounds with T cruzi growth-1; inhibition, % at 24.9 µM; 5,600 tested, 56% active; AID 651744; NIH/3T3 viability, CellTiter-Glo ATP luminescence, 90 h;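 active means mean loss of cell viability signal at or above a set limit, and enough replicates individually reaching it; inconclusive means meets only the mean limit or only the replicate share; inactive means meets neither condition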;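 further: 0% = median of neutral control wells and 100% = median of positive control wells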
# * = called active by the depositor; ? = inconclusive; / = no result given.
SMILES,C diff HTS,T cruzi growth-1,T cruzi growth-2,T cruzi growth-3,NIH3T3 tox,NIH3T3 tox 2
C[C@@H]1CN([C@@H](C)CO)C(=O)c2cc(NS(=O)(=O)c3ccc(Cl)cc3)ccc2O[C@H]1CN(C)CC1CC1,3.9,?,1.2,19.9,8.3,30.7*
C[C@@H]1CCCCO[C@H](CN(C)S(=O)(=O)c2ccc(F)cc2)[C@@H](C)CN([C@H](C)CO)C(=O)c2cc(NC(=O)CCCN(C)C)ccc2O1,-5.8,-36.2,/,/,/,/
O=C(N[C@@H]1C=C[C@@H](CC(=O)N2CCc3ccccc3C2)O[C@@H]1CO)C1CCC1,1.3,/,/,/,/,/
C[C@H](CO)N1C[C@H](C)[C@H](CN(C)Cc2ccc(C(F)(F)F)cc2)Oc2c(NC(=O)Nc3ccc4c(c3)OCO4)cccc2C1=O,4.7,86.7,/,/,/,/
CO[C@H]1CN(C)C(=O)c2cc(NC(=O)Nc3cc(F)ccc3F)ccc2OC[C@H](C)NC[C@@H]1C,/,?,8.7,-46.0,4.9,22.8
CC(C)NC(=O)N(C)C[C@@H]1Oc2cc(-c3ccncc3)ccc2S(=O)(=O)N([C@H](C)CO)C[C@H]1C,1.9,118.9*,?,74.0,10.5,11.8
C[C@H](CO)N1C[C@H](C)[C@@H](CN(C)S(=O)(=O)c2cccs2)Oc2c(NC(=O)Nc3ccc(C(F)(F)F)cc3)cccc2C1=O,-5.0,103.6*,82.4,19.8,10.7,57.3*
COc1ccc(NC(=O)Nc2ccc3c(c2)C(=O)N([C@H](C)CO)C[C@H](C)[C@H](CN(C)C(=O)Nc2ccc(C(F)(F)F)cc2)OCCCC[C@@H](C)O3)cc1,-0.2,/,/,/,/,/
Cc1noc(C)c1NC(=O)N1C[C@@H](O)COC[C@H]2O[C@@H](CC(=O)NCC3CC3)CC[C@@H]21,-0.6,?,-13.7,10.7,-18.8,-16.2
O=C(NCC[C@H]1CC[C@@H](NC(=O)C2CCC2)[C@H](CO)O1)c1cnccn1,-2.6,184.5*,56.3,4.7,-7.1,10.2
C[C@H]1CCCCO[C@H](CN(C)C(=O)Nc2ccccc2)[C@@H](C)CN([C@@H](C)CO)C(=O)c2cc(NC(=O)Nc3ccccc3)ccc2O1,-5.5,98.4*,108.9*,20.1,15.6,12.3
O=C(Nc1cccc(F)c1)N[C@H]1CC[C@@H](CCn2cc(Cc3ccccc3)nn2)O[C@H]1CO,-3.4,-104.6,/,/,/,/
Cc1cccc(-c2ccc([C@@H]3[C@@H](CO)N4CCCCN(C(=O)c5ccc6c(c5)OCO6)C[C@@H]34)cc2)c1,-3.7,54.9,/,/,/,/
C[C@@H]1CCCCO[C@@H](CN(C)C(=O)Nc2ccc3c(c2)OCO3)[C@@H](C)CN([C@@H](C)CO)C(=O)c2cc(NC(=O)Nc3cccc4ccccc34)ccc2O1,1.2,/,/,/,/,/
C[C@H]1CCCCO[C@@H](CN(C)C(=O)Nc2ccc(C(F)(F)F)cc2)[C@@H](C)CN([C@@H](C)CO)C(=O)c2cc(NC(=O)Nc3cccc4ccccc34)ccc2O1,-18.3,90.2,/,/,/,/
COCC(=O)N1CC[C@@H]2[C@H]1c1cc(-c3cccc(OC)c3)ccc1N(C)[C@@H]2CO,11.4,116.9*,107.4*,83.9,2.2,-5.3
Cc1ccccc1S(=O)(=O)N1C[C@@H](O)COC[C@H]2O[C@H](CC(=O)N3CCCCC3)CC[C@@H]21,/,3.2,/,/,/,/
O=C(N[C@@H]1CC[C@@H](CCNS(=O)(=O)c2cccc(Cl)c2)O[C@@H]1CO)c1ccc(F)cc1,-10.9,36.8,/,/,/,/
CCC(=O)N(C)C[C@@H]1Oc2cc(C#CCC(C)C)ccc2S(=O)(=O)N([C@@H](C)CO)C[C@H]1C,-11.7,51.0,/,/,/,/
C[C@@H]1CN([C@H](C)CO)C(=O)c2cc(NS(=O)(=O)c3ccc(F)cc3)ccc2O[C@@H](C)CCCCO[C@@H]1CN(C)Cc1ccc2c(c1)OCO2,/,102.2*,89.5,105.5*,71.3*,105.2*
CN(C)CC(=O)N1CCCCN2[C@H](CO)[C@H](c3ccc(-c4cccnc4)cc3)[C@H]2C1,4.6,108.0*,69.7,0.9,-5.7,2.1
C[C@H]1CCCCO[C@@H](CN(C)S(=O)(=O)c2ccc(F)cc2)[C@@H](C)CN([C@@H](C)CO)C(=O)c2cc(NS(=O)(=O)c3ccc(Cl)cc3)ccc2O1,-4.8,99.8*,103.8*,?,-10.2,-6.0
COc1ccccc1-c1ccc2c(c1)O[C@@H](CN(C)S(=O)(=O)c1ccccc1)[C@H](C)CN([C@@H](C)CO)S2(=O)=O,5.5,97.8*,104.4*,91.9,47.2*,37.6*
C[C@@H]1CN([C@@H](C)CO)C(=O)c2cc(NS(=O)(=O)c3ccc(Cl)cc3)ccc2O[C@@H](C)CCCCO[C@H]1CN(C)S(=O)(=O)c1ccc(F)cc1,1.9,104.9*,103.6*,50.4,-2.9,0.7
CCOC(=O)N(C)C[C@@H]1OCc2ccccc2-c2c(n(C)c3ccccc23)C(=O)N([C@@H](C)CO)C[C@@H]1C,/,-25.8,/,/,/,/
SMILES,C diff HTS,T cruzi growth-1,T cruzi growth-2,T cruzi growth-3,NIH3T3 tox,NIH3T3 tox 2
COc1ccc(NC(=O)Nc2ccc3c(c2)CC(=O)N([C@@H](C)CO)C[C@H](C)[C@H](CN(C)S(=O)(=O)c2ccccc2)O3)cc1,3.6,-2.4,/,/,/,/
COc1cc(CN2CC3(CN(C(=O)Nc4cccc(F)c4)C3)c3c(n(C)c4cc(OC)ccc34)[C@H]2CO)cc(OC)c1,48.8,/,/,/,/,/
C[C@@H]1CN([C@@H](C)CO)C(=O)c2cc(NS(=O)(=O)c3ccc(Cl)cc3)ccc2O[C@@H](C)CCCCO[C@H]1CN(C)CC1CCCCC1,-55.3,108.4*,88.4,29.3,?,102.5*
Cc1ccc(S(=O)(=O)Nc2ccc3c(c2)C(=O)N([C@H](C)CO)C[C@@H](C)[C@@H](CN(C)C(=O)CCC(F)(F)F)OCCCC[C@H](C)O3)cc1,/,2.5,/,/,/,/
C[C@H]1CN([C@@H](C)CO)C(=O)Cc2cc(NC(=O)c3ccncc3)ccc2O[C@@H]1CN(C)Cc1ccc(Oc2ccccc2)cc1,-10.2,84.9,/,/,/,/
C[C@H](CO)N1C[C@H](C)[C@H](CN(C)C(=O)C2CCC2)Oc2cc(Br)ccc2S1(=O)=O,/,-46.8,/,/,/,/
COCC(=O)Nc1ccc2c(c1)C(=O)N(C)C[C@H](OC)[C@@H](C)CN(C(=O)Cc1ccccn1)[C@@H](C)CO2,/,-13.1,/,/,/,/
CO[C@H]1CN(C)C(=O)c2cc(NC(=O)C3CC3)ccc2OC[C@H](C)N(Cc2cc(F)ccc2F)C[C@H]1C,/,94.5,/,/,/,/
Cn1cnc(S(=O)(=O)N2CCCCN3[C@H](C2)[C@H](c2ccc(-c4ccccc4)cc2)[C@@H]3CO)c1,-3.2,103.5*,6.0,10.9,-12.4,-16.0
Cc1ccc(S(=O)(=O)Nc2ccc3c(c2)C(=O)N([C@H](C)CO)C[C@H](C)[C@@H](CN(C)S(=O)(=O)c2ccc(Cl)cc2)OCCCC[C@@H](C)O3)cc1,-2.6,108.1*,105.7*,41.3,18.1,44.7*
C[C@H]1CN([C@@H](C)CO)C(=O)c2cc(C#CCN(C)C)cnc2O[C@@H]1CN(C)Cc1ccccc1F,-0.7,52.3,/,/,/,/
CN(C)C(=O)c1ccc(-c2ccc3c(c2)[C@H]2[C@H](CCN2C(=O)C2CCCCC2)[C@@H](CO)N3C)cc1,13.9,/,/,/,/,/
CN1c2ccc(-c3cccc(F)c3)cc2[C@H]2[C@H](CCN2C(=O)C2CC2)[C@H]1CO,12.4,65.8,/,/,/,/
Cc1noc(C)c1S(=O)(=O)Nc1ccc2c(c1)C(=O)N([C@H](C)CO)C[C@@H](C)[C@@H](CN(C)Cc1ccc(C(F)(F)F)cc1)OCCCC[C@H](C)O2,/,87.4,/,/,/,/
